Test results: PubChem BioAssay AID686978 (National Center for Advancing Translational Sciences (NCATS), 2013)
Out of some 420,000 compounds screened, about 64,000 (15%) were called active. Another 27% or so got no clear call; they are omitted. The call rests on the fitted dose curve; in most records, active means well fitted inhibition curve with a large enough effect; inconclusive means small, poorly fitted or top-dose-only effect; inactive means flat fitted curve, though single readings scatter. These entries were drawn from the full list. Entries that show only a call come without a potency.

experiment: qHTS for Inhibitors of human tyrosyl-DNA phosphodiesterase 1 (TDP1): qHTS in cells in absence of CPT; settings: DT40 Tdp1-/- hTDP1 cells, no CPT, ATP luminescence, 48 h; activity change, negative = growth inhibition: at 46.2 µM (top of the series); further: nearly all actives have a fitted effect of over 55% in size
Procedure, shortened: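 Luminescent ATP content (CellTiter-Glo) served as the growth readout. Knockout chicken DT40 cells expressing human TDP1 were exposed to compounds without camptothecin for a minimum 48 hr at 37 °C.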
Potency means the concentration at half of the fitted maximal effect.

Row | SMILES | Potency
1 | O=C(Cn1c(=S)nc2ccccn21)N1CCc2ccccc2C1 | inactive
2 | CN(CCOc1ccccc1)Cc1nc2cc(Cl)ccc2c(=O)[nH]1 | inactive
3 | Cc1cc(Br)ccc1NC(=O)Cn1cnc2sc(C)c(S(=O)(=O)N3CCN(C)CC3)c2c1=O | inactive
4 | O=C(Nc1ccn(Cc2ccc(F)cc2)n1)c1ccncc1 | 11.6 µM (active)
5 | CN(C)c1nccc(NCc2ccccc2)c1C#N | inactive
6 | O=C(O)C#Cc1cccc2ccccc12 | inactive
7 | Cc1ccc(-c2cccc([C@H]3[C@@H]4C=CC[C@@H](C)[C@@H]4C(=O)N3Cc3ccccc3)c2)cc1 | 20.6 µM (active)
8 | CN(Cc1ccccc1)c1ncnc2onc(-c3ccc(F)cc3)c12 | 18.4 µM (active)
9 | CCc1ccc(NS(=O)(=O)c2ccc3[nH]cc(C(=O)NCCc4cccc(C)c4)c(=O)c3c2)cc1 | inactive
10 | Cc1nnc(SCC2=C(C(=O)O)N3C(=O)C(NC(=O)Cn4nc(C)c(Cl)c4C)C3SC2)s1 (centres undefined) | inactive
11 | O=C(C[C@H]1CC[C@H]2[C@@H](COC[C@H](O)CN2C(=O)c2ccccn2)O1)N1CCN(c2ccccc2)CC1 | inactive
12 | CS(=O)(=O)c1ccc(Cl)c(NC(=O)COC(=O)c2cccc(S(=O)(=O)N3CCCC3)c2)c1 | inactive
13 | CC1Cc2ccccc2N1CC(=O)Nc1ccc2c(c1)OC(F)(F)O2 (centres undefined) | inactive
14 | O=C(c1ccc(CSc2ccccc2)cc1)N1CCCCCC1 | inactive
15 | CCOc1ccc(S(=O)(=O)NCCCn2ccnc2)cc1NC(C)=O | inactive
16 | COc1ccc(Oc2ncc3nc(C)c(=O)n(-c4ccccc4)c3n2)cc1 | inactive
17 | O=c1oc2ccccc2cc1-c1cn(-c2ccccc2)c(=S)[nH]1 | 3.26 µM (active)
18 | COc1ccc(NC(=S)N2N=CCC2c2ccccc2)cc1 (centres undefined) | inactive
19 | COc1cc(OC)c(N(C)C(=O)c2cc3c(=O)oc4ccccc4c3s2)cc1Cl | inactive
20 | COc1ccc(CCNc2nc3c(-c4cccc(F)c4)nnn3c3ccccc23)cc1OC | inactive
21 | COc1ccc(OC)c(NC(=O)CN2CCN(C(=O)c3ccco3)CC2)c1 | inactive
22 | COC(=O)NNC(=O)C1CCC(C)CC1 (centres undefined) | inactive

Row | SMILES | Potency
23 | COC(=O)c1ccc(Cn2c(SCC(=O)N(C)c3ccccc3)nc3ccccc32)cc1 | 23.1 µM (active)
24 | CCOc1ccc(-c2cc3nc(C4CCN(C(=O)OC(C)(C)C)CC4)c(C(=O)Nc4ccc(C(=O)OC)cc4)cn3n2)cc1 | inactive
25 | COc1ccc(S(=O)(=O)N2CCC(C(=O)N3CCCC3)CC2)cc1C | inactive
26 | COc1ccccc1-n1nnnc1SCC(=O)NC(=O)Cc1ccccc1 | inactive
27 | COC(=O)Cc1csc(/N=C/c2c(O)n(-c3cccc(C(F)(F)F)c3)c(=O)c3ccccc23)n1 | 16.4 µM (active)
28 | O=C(COC(=O)c1ccccc1O)NCc1ccco1 | inactive
29 | CCCCc1c(-c2ccc(Cl)cc2)ncn1CCc1ccccc1OC | 3.26 µM (active)
30 | COc1ccccc1-n1c(SCC(=O)Nc2cccc(C(=O)O)c2)nnc1-c1ccccc1O | inactive
31 | CNC[C@H](CC1CCCCC1)NC[C@H](NCCC1CCCC1)[C@H](C)O | 20.6 µM (active)
32 | CCn1c2ccccc2c2cc(CC(N)=O)ccc21 | inactive
33 | C#CCCCc1nc2ccccc2c(=O)n1N | inactive
34 | COc1ccc(S(=O)(=O)NC(C)C(=O)Nc2cccc([N+](=O)[O-])c2)cc1 (centres undefined) | inactive
35 | C#Cc1cc(N2CCN(C(=O)c3ccoc3)CC2)n2nc(-c3cccc(Cl)c3)cc2n1 | 5.8 µM (active)
36 | CCCCNC(=O)N1CCCC(N(C)CCc2ccc(OC)c(OC)c2)C1 (centres undefined) | inactive
37 | CCC(CC)c1nnc(NC(=O)C2=COCCO2)s1 | inactive
38 | N/C(=N\OC(=O)CCC1CCCCC1)c1ccccn1 | inactive
39 | c1ccc(-c2cnc(CN3CCN(c4ccccc4)CC3)o2)cc1 | inactive
40 | C=CCOC(=O)N1CCC2CC1c1cc(-c3ccc(OC)cc3)ccc12 (centres undefined) | 16.4 µM (active)
41 | Cc1c(C(=O)Nc2cccc(S(=O)(=O)N3CCOCC3)c2)oc2ccccc12 | 20.6 µM (active)
42 | O=C(NCc1ccccc1)C1CCN(C(=O)Cc2ccccc2)CC1 | inactive
43 | O=C(Nc1ccccc1Br)c1cc(CN2CCCC2)on1 | inactive
44 | Cc1cccc(NC(=O)C2CCCN(C(=O)NCc3ccccc3)C2)c1C (centres undefined) | inactive

Row | SMILES | Potency
45 | N#Cc1cccc(CSc2ncnc(N)n2)c1 | inactive
46 | CC(=O)Nc1cccc(OCC(=O)/C=C2\N(C)c3ccccc3C2(C)C)c1 | 7.31 µM (active)
47 | CCc1nn(CCCC(=O)NC(C)c2ccccc2)c(=O)c2cc3occc3n12 (centres undefined) | inactive
48 | COc1cc(NC(=O)c2cc3ccc4cccnc4c3[nH]2)cc(OC)c1OC | inactive
49 | O=C(CN1C(=O)NC2(CCCC2)C1=O)Nc1ccc(F)c(F)c1F | inactive
50 | O=C(CSc1nc(=O)n(Cc2cccnc2)c2c1CCC2)Nc1ccc(F)cc1F | inactive
51 | Cc1ccc(-n2c(Cc3cccs3)nnc2SCC(=O)OC(C)C)cc1 | inactive
52 | COc1ccc(N(CC(=O)N/N=C/c2cccc3c2OCCO3)S(=O)(=O)c2ccc(NC(C)=O)cc2)cc1 | inactive
53 | Brc1cnc(N2CCCC2)nc1N1CCCCC1 | inactive
54 | COc1cccc2[nH]c(C(=O)NCCc3ccccc3)cc12 | inactive
55 | Cc1ccc(NC(=S)NC(=O)/C=C/c2ccc(Cl)cc2)cc1 | inactive
56 | COc1ccc(CNC(=O)C2CCCC2)cc1 | inactive
57 | COc1ccc(-c2nnc(SC(=O)N3c4ccccc4Sc4ccccc43)o2)cc1 | 7.94 µM (active)
58 | Cc1cc(NC(=O)CN2CCC(O)(c3cccc(F)c3)CC2)no1 | inactive
59 | CCOc1ccccc1C1CC(c2cccc(NS(C)(=O)=O)c2)=NN1C(=O)c1ccccc1 (centres undefined) | inactive
60 | O=C(NCc1ccco1)c1cccn2c(=O)c3c4c(sc3nc12)CCCC4 | 7.31 µM (active)
61 | CC(=O)N(C)c1ccc(NC(=O)Nc2cccc3ccccc23)cc1 | inactive
62 | CCOC(=O)c1c(NC(=O)C2CCN(S(=O)(=O)c3ccc(Cl)cc3)CC2)sc2c1CCCC2 | inactive
63 | NC(=O)CC[C@@H]1NC(=O)[C@@H]2CCCN2C(=O)c2cc([N+](=O)[O-])cc(F)c2NCCC[C@@H](C(N)=O)NC1=O | inactive
64 | COc1cc(C2C3C(=O)N(c4ccccc4)C(=O)C3ON2c2ccccc2)ccc1O (centres undefined) | inactive
